Data as given in PubChem BioAssay (Tox21).
Values joined by “and” are separate entries in the source; they are usually repeats but may differ in a detail not shown here. Equal values may be shown once. Inconclusive results are not listed. Where a call stands in place of a potency, no number is given. Active and inactive are the calls of the source. Unless noted, the call rests on the fitted dose curve; in most records, active means well fitted curve in the direction sought with a large enough effect in the repeat runs; inconclusive means weak or mixed curves; inactive means no such curve, though single readings can be large; an effect the other way counts as inactive or inconclusive.

Columns and labels:
[1] = qHTS assay to test for compound auto fluorescence at 535 nm (green) in HEK293 cells (AID 720680)
[2] = qHTS assay to test for compound auto fluorescence at 460 nm (blue) in HEK293 cell free culture (AID 720681)
How it was run: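 Test compounds were pinned into cell-free culture medium (DMEM with 10% FBS) and fluorescence was read directly at Ex/Em 405/460 nm. Signals were expressed as fluorescence equivalents of triamterene, with DMSO vehicle as control.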

[3] = qHTS assay to test for compound auto fluorescence at 535 nm (green) in HEK293 cell free culture (AID 720682)
How it was run: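 Green-label autofluorescence (485 nm excitation, 535 nm emission) measured on compound added to cell-free culture medium (DMEM, 10% FBS). Output is expressed relative to fluorescein.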

[4] = qHTS assay to test for compound auto fluorescence at 590 nm (red) in HEK293 cell free culture (AID 720683)
How it was run: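 Tox21 10K library compounds were pinned into cell-free DMEM with 10% FBS and fluorescence was read at excitation 540 nm. Activity is expressed as Rose Bengal sodium equivalency.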

[5] = qHTS assay to test for compound auto fluorescence at 590 nm (red) in HepG2 cell free culture (AID 720684)
How it was run: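 Measured in medium alone (MEM containing 10% FBS) following pintool addition of compound; emission at 590 nm with 540 nm excitation, referenced to Rose Bengal sodium.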

[6] = qHTS assay to test for compound auto fluorescence at 460 nm (blue) in HepG2 cell free culture (AID 720685)
How it was run: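 Compound (23 nL) or DMSO pinned into cell-free MEM with 10% FBS; blue fluorescence read at 405/460 nm excitation/emission, expressed as auto-fluorescence equivalency to triamterene.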

[7] = qHTS assay to test for compound auto fluorescence at 535 nm (green) in HepG2 cell free culture (AID 720686)
[8] = qHTS assay to test for compound auto fluorescence at 460 nm (blue) in HepG2 cells (AID 720687)
How it was run: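 Cells (2,000/well in MEM with 10% FBS) attached overnight at 37 C, then were exposed to compound or DMSO for 1 hr at 37 C, 5% CO2. Fluorescence read at Ex/Em 405/460 nm, expressed as triamterene-equivalent signal.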

[9] = qHTS assay to identify small molecule antagonists of the glucocorticoid receptor (GR) signaling pathway - cell viability counter screen (AID 720693); further: nearly all actives have a fitted effect of over 55% in size; further: potency means the concentration at half of the fitted maximal effect
[10] = qHTS assay for identifying genotoxic compounds that show differential cytotoxicity against isogenic chicken DT40 cell lines with known DNA damage response pathways - wild type cell line (AID 743012); further: nearly all actives have a fitted effect of over 60% in size; further: potency means the concentration at half of the fitted maximal effect
How it was run: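 Parental DNA repair-proficient DT40 cells, 300 per well, were pre-incubated ~0.5 h at 37 C/5% CO2, pin-dosed with compounds in DMSO, then incubated 40 h. Viability was read as CellTiter-Glo luminescence after 30 min at room temperature.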

[11] = qHTS assay to identify small molecule antagonists of the androgen receptor (AR) signaling pathway - cell viability counter screen (AID 743033; further: nearly all actives have a fitted effect of over 45% in size)
[12] = qHTS assay to identify small molecule antagonists of the androgen receptor (AR) signaling pathway using the MDA cell line - cell viability counter screen (AID 743041; further: nearly all actives have a fitted effect of over 45% in size; further: potency means the concentration at half of the fitted maximal effect)
How it was run: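 Viability counter screen run alongside the AR antagonist reporter: cells seeded 5 h before compound, R1881 added, 16 h incubation at 37C without CO2, fluorescent CellTiter-Fluor signal quantified.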

[13] = qHTS assay for identifying genotoxic compounds that show differential cytotoxicity against isogenic chicken DT40 cell lines with known DNA damage response pathways - Rev3 mutant cell line (AID 743014); further: nearly all actives have a fitted effect of over 55% in size; further: potency means the concentration at half of the fitted maximal effect
[14] = qHTS assay for identifying genotoxic compounds that show differential cytotoxicity against isogenic chicken DT40 cell lines with known DNA damage response pathways - Rad54/Ku70 mutant cell line (AID 743015); further: nearly all actives have a fitted effect of over 60% in size; further: potency means the concentration at half of the fitted maximal effect
[15] = target: Androgen receptor (Homo sapiens) (UniProt P10275); test: qHTS assay to identify small molecule antagonists of the androgen receptor (AR) signaling pathway (AID 743035; active means well fitted inhibition curve with a large enough effect in the signal ratio in the repeat runs, not every such curve was filed as active; the % refers to the signal ratio)
Chain of Androgen receptor (Homo sapiens) (P10275 whole entry, looked up): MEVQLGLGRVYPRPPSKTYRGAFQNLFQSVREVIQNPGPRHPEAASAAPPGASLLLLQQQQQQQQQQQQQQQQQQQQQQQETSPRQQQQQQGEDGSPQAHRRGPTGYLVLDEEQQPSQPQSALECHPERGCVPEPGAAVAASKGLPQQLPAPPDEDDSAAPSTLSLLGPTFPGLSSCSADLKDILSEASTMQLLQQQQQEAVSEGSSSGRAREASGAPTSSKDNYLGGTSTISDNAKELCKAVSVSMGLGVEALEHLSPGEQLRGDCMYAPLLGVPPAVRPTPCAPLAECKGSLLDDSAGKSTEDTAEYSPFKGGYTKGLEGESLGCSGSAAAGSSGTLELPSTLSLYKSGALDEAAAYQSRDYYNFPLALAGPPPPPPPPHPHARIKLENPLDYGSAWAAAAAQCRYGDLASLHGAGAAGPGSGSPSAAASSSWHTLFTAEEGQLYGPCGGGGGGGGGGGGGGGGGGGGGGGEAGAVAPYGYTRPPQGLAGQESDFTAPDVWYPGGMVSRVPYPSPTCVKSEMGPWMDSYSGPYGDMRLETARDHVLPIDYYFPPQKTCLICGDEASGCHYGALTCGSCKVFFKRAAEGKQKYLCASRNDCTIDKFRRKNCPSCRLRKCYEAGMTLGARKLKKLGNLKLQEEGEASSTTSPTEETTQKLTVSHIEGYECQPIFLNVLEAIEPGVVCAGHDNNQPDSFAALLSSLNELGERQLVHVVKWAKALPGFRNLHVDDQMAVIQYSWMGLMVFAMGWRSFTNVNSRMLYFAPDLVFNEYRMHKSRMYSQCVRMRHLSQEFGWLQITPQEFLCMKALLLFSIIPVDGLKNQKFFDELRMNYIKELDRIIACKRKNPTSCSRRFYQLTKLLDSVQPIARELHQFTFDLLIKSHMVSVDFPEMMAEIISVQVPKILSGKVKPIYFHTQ
How it was run: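 HEK293 cells stably carrying a UAS-driven beta-lactamase reporter (AR-UAS-bla GripTite) were plated for 4 h at 37C, then given compound and the agonist R1881 and incubated 16 h. Reporter activity was read by LiveBLAzer B/G FRET fluorescence after 2 h at room temperature.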

[16] = target: Androgen receptor (Homo sapiens) (UniProt P10275); test: qHTS assay to identify small molecule agonists of the androgen receptor (AR) signaling pathway (AID 743036; active means well fitted activation curve with a large enough effect in the signal ratio in the repeat runs, with a control signal flat, not every such curve was filed as active; the % refers to the signal ratio)
How it was run: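 AR-UAS-bla HEK293 cells, plated 4 h before dosing, were treated with compound for 16 h at 37C. beta-Lactamase reporter read after 2 h with LiveBLAzer B/G FRET substrate at room temperature.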

[17] = target: Androgen receptor (Homo sapiens) (UniProt P10275); test: qHTS assay to identify small molecule agonists of the androgen receptor (AR) signaling pathway using the MDA cell line (AID 743040; further: nearly all actives have a fitted effect of over 20% in size)
How it was run: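 Luminescence from ONE-Glo, read after 30 min at room temperature, reflects MMTV-driven luciferase in MDA-kb2 cells (AR- and GR-responsive). Treatment lasted 16 h at 37C, 0% CO2.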

[18] = target: Androgen receptor (Homo sapiens) (UniProt P10275); test: qHTS assay to identify small molecule antagonists of the androgen receptor (AR) signaling pathway using the MDA cell line (AID 743042; further: nearly all actives have a fitted effect of over 55% in size)
How it was run: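 MDA-kb2 cells (human breast carcinoma, stably carrying an MMTV-luciferase reporter responsive to AR and GR) were plated at 3,000 cells/well and preincubated 5 hr at 37C, then given compound plus R1881 agonist for 16 h. ONE-Glo luminescence was read.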

[19] = target: Glucocorticoid receptor (Homo sapiens) (UniProt P04150); test: qHTS assay to identify small molecule agonists of the glucocorticoid receptor (GR) signaling pathway (AID 720691; active means well fitted activation curve with a large enough effect in the signal ratio in the repeat runs, not every such curve was filed as active; the % refers to the signal ratio)
Chain of Glucocorticoid receptor (Homo sapiens) (P04150 whole entry, looked up): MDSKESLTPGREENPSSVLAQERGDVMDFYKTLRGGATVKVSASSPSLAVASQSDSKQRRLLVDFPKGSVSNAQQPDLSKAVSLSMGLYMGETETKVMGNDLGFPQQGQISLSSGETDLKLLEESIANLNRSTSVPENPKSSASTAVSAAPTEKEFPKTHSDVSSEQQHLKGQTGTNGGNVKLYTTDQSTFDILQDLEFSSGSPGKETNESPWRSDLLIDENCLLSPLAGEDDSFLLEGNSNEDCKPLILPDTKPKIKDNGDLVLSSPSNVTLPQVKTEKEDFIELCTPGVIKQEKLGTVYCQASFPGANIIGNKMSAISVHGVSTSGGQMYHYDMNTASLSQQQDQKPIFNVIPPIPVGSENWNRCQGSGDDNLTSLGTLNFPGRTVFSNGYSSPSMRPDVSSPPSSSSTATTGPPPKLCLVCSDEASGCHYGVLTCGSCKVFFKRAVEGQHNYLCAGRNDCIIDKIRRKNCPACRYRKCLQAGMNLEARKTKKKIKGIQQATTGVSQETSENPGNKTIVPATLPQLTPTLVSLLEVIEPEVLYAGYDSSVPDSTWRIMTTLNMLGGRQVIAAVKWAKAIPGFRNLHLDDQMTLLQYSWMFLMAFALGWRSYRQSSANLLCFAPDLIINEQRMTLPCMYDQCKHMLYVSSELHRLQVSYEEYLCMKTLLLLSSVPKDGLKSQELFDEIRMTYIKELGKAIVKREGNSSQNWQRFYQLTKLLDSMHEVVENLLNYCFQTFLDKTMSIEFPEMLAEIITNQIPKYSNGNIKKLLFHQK
How it was run: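 GR-bla HeLa cells (beta-lactamase reporter under glucocorticoid response element) were plated 4 h at 37 C/5% CO2, given compounds in DMSO, and incubated 18 h at 37 C. LiveBLAzer B/G FRET substrate was added for 2 h at room temperature, then fluorescence intensity read.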

[20] = target: Glucocorticoid receptor (Homo sapiens) (UniProt P04150); test: qHTS assay to identify small molecule antagonists of the glucocorticoid receptor (GR) signaling pathway (AID 720692; active means well fitted inhibition curve with a large enough effect in the signal ratio in the repeat runs, not every such curve was filed as active; the % refers to the signal ratio)
How it was run: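 GR-bla HeLa cells (beta-lactamase reporter under glucocorticoid response element) were pre-plated 4 h at 37 C, treated with compounds plus 5 nM dexamethasone (final) for 18 h, then read by LiveBLAzer B/G FRET fluorescence after 2 h.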

| SMILES | outcome [1] | Potency [2] | outcome [3] | outcome [4] | outcome [5] | outcome [6] | outcome [7] | outcome [8] | Potency [9] | Potency [10] | Potency [11] | Potency [12] | Potency [13] | Potency [14] | Potency [15] | outcome [16] | outcome [17] | Potency [18] | Potency [19] | Potency [20] |
| --- | --- | --- | --- | --- | --- | --- | --- | --- | --- | --- | --- | --- | --- | --- | --- | --- | --- | --- | --- | --- |
| OCCOc1cccc(OCCO)c1 | inactive | inactive | inactive | inactive | inactive | inactive | inactive | inactive | inactive | inactive | inactive | inactive |  |  |  |  |  |  |  |  |
| O=C(Cl)c1ccc(F)c(Cl)c1 | inactive | inactive | inactive | inactive | inactive | inactive | inactive | inactive | inactive |  | inactive | inactive | inactive | inactive |  |  |  |  |  |  |
| COc1ccc(C(=O)c2ccc(C)cc2)c(O)c1 | inactive | inactive | inactive | inactive | inactive | inactive | inactive | inactive | inactive | inactive | inactive | inactive |  |  |  |  |  |  |  |  |
| Sc1nc(S)nc(S)n1 | inactive | inactive | inactive | inactive | inactive | inactive | inactive | inactive | inactive |  | inactive | inactive | inactive | inactive |  |  |  |  |  |  |
| Nc1ccccc1Nc1ccccc1 | inactive | inactive | inactive | inactive | inactive | inactive | inactive | inactive | 55.1 µM (active) | 19.4 µM (active) | inactive |  |  | 15.4 µM (active) |  |  |  |  |  |  |
| O=P(c1ccccc1)(c1ccccc1)c1ccccc1 | inactive | inactive | inactive | inactive | inactive | inactive | inactive | inactive | inactive |  | inactive | inactive | 61.1 µM (active) | 61.1 µM (active) |  |  |  |  |  |  |
| O=C1C=CCCC1 | inactive | inactive | inactive | inactive | inactive | inactive | inactive | inactive |  | inactive | inactive | inactive |  | inactive |  |  |  |  |  |  |
| Cc1c(Cl)cccc1Nc1ccccc1C(=O)O | inactive | inactive | inactive | inactive | inactive | inactive | inactive | inactive | inactive |  |  | inactive | inactive |  |  |  |  |  |  |  |
| C[C@H]1C[C@H]2[C@@H]3CCC4=CC(=O)C=C[C@]4(C)[C@@]3(F)[C@@H](O)C[C@]2(C)[C@@]1(O)C(=O)COP(=O)(O)O | inactive | inactive | inactive | inactive | inactive | inactive | inactive | inactive | inactive | inactive | inactive | inactive | inactive | inactive |  |  |  |  |  |  |
| CCc1ccc2c(c1)C(=O)c1ccccc1C2=O | inactive | inactive | inactive | inactive | inactive | inactive | inactive | inactive | inactive | inactive | inactive |  |  | inactive |  |  |  |  |  |  |
| CC1(C)[C@@H]2CC[C@]3(C2)[C@@H]1C(=O)CCC3(C)C | inactive | inactive | inactive | inactive | inactive | inactive | inactive | inactive |  |  | inactive | inactive |  |  | inactive | inactive | inactive | inactive |  |  |
| Nc1nc(Cl)nc2c1ncn2[C@H]1C[C@H](O)[C@@H](CO)O1 | inactive | inactive | inactive | inactive | inactive | inactive | inactive |  | inactive | 13.3 nM (active) and 1.9 nM (active) | inactive | inactive | 16.8 nM (active) and 1.7 nM (active) | 21.1 nM (active) and 2.7 nM (active) |  |  |  |  | inactive |  |
| O=C1c2ccccc2C(=O)C1c1ccc2cc(S(=O)(=O)O)cc(S(=O)(=O)O)c2n1 | inactive | inactive | inactive | inactive | inactive | inactive | inactive |  |  | inactive | inactive | 52.5 µM (active) |  |  |  |  |  |  | inactive |  |
| CCCCOC(=O)CC#N | inactive | inactive | inactive | inactive | inactive | inactive |  | inactive |  | inactive | inactive | inactive |  | inactive |  |  |  |  |  |  |
| CC1(C)CC(=O)CC(C)(C)N1 | inactive | inactive | inactive | inactive | inactive | inactive |  |  | inactive | inactive | inactive |  | inactive | inactive |  |  |  |  | inactive | inactive |
| CCCC(=O)OCc1ccccc1 | inactive | inactive | inactive | inactive | inactive | inactive |  | inactive | inactive | inactive |  | inactive | inactive | inactive |  |  |  |  |  |  |
| CCCCOc1ccc(N)cc1 | inactive | inactive | inactive | inactive | inactive | inactive |  | inactive | inactive | inactive | inactive |  | inactive | inactive |  |  |  |  | inactive | inactive |
| Cc1cc(C)n(CO)n1 | inactive | inactive | inactive | inactive | inactive | inactive | inactive |  | inactive | inactive | inactive | inactive | inactive | inactive |  |  |  |  | inactive | inactive |
| COc1cc(C)c(Cc2cnc(N)nc2N)cc1OC | inactive | inactive | inactive | inactive | inactive | inactive | inactive |  |  | 26.6 µM (active) | inactive |  |  | 26.6 µM (active) |  |  |  |  | inactive | inactive |
